In PubChem BioAssay (Tox21) one finds outcome data, which are given here for 40 molecules.

The structures appear in SMILES notation. Records with an inconclusive call do not appear. Activity calls are given as the source filed them. Calls follow the shape of the dose curve; as a rule, active = well fitted activation curve with a large enough effect in the signal ratio in the repeat runs (not every such curve was filed as active); inconclusive = weak or mixed curves, or effect the other way; inactive = flat fitted curve, though single readings scatter; the % refers to the signal ratio.

This test in a line: qHTS assay to identify small molecule agonists of the endoplasmic reticulum stress response signaling pathway (AID 1159516). The conditions noted are these: ESRE-bla HeLa, ER stress beta-lactamase reporter, 5 h; series mostly up to 61 µM. From the text:
National Center for Advancing Translational Sciences [NCATS]
NIH Chemical Genomics Center [NCGC]
U.S. Environmental Protection Agency [EPA]
National Institutes of Environmental Health Sciences [NIEHS]
National Toxicology Program [NTP]
U.S. Food and Drug Administration [FDA]
Endoplasmic Reticulum (ER) plays an important role in cellular signaling, protein folding/maturation, stress response, lipid biosynthesis, calcium storage and release etc. Under stress conditions, proteins in ER misfold or unfold, and leading to the expression of ER stress responsive genes. ER stress has been associated with a variety of pathophysiological conditions such as cancer, inflammation, neurodegenerative diseases, diabetes, ischemic heart disease etc. To identify the compounds that induce ER stress response, an ER stress reporter cell line, CellSensor ESRE-bla HeLa (Life Technologies, Carlsbad, CA) containing a beta-lactamase reporter gene under control of the Endoplasmic reticulum Stress Response Element (ESRE) was used to screen Tox21 10K compound library.
Tox21 Assay Protocol Summary:
ESRE-bla HeLa cells were dispensed at 1,500 cells/6 uL of assay medium per well into black wall/clear-bottom 1536-well plates using a Multidrop Combi (ThermoFisher Scientific, Waltham, MA) dispenser. After the assay plates were incubated at 37 C and 5% CO2 for an overnight, 23 nL of compounds dissolved in DMSO, positive controls or DMSO only was transferred to the assay plate by a Pintool station (Kalypsys, San Diego, CA). The assay plates were incubated at 37 C and 5% CO2 for 5 hr. One uL of LiveBLAzer B/G FRET substrate (Life Technologies) was added using a Flying Reagent Dispenser (Aurora Discovery, San Diego, CA) and the plates were incubated at room temperature for 2 hr. Fluorescence intensity (405 nm excitation, 460 nm and 530 nm emissions) was measured using an Envision plate reader (PerkinElmer, Shelton, CT).
On to `CCN(CC)C(=O)N(CC)CC`, for which the call was inactive.
Turning to `CCCCNc1cc(C(=O)O)cc(S(N)(=O)=O)c1Oc1ccccc1`, the result was inactive.
Take `CC(=O)N[C@@H](CC(C)C)C(=O)O`: the outcome was inactive.
The result for `COC(=O)/C=C(/C)N` reads “inactive”.
For the molecule `COc1nc(C)nc(NC(=O)NS(=O)(=O)c2ccccc2OCCCl)n1`, the result was inactive.
For `COc1cc(C)ccc1C(C)C`, the molecule was called inactive.
Consider `COc1ccc(Nc2ccc(OC)cc2)cc1`, for which the molecule was called inactive.
Take `CN(C)CCOc1ccccc1Cc1ccccc1`: the call was inactive.
Consider `COC(=O)C(C)O` (stereo not given), for which the molecule was classed as inactive.
For `C=Cc1ccccc1`, the result was inactive.
For `CC(C)C[C@H](NC(=O)OCC1c2ccccc2-c2ccccc21)C(=O)O`, the molecule was classed as inactive.
Regarding `C[C@]12CCC(=O)C=C1CC[C@@H]1[C@@H]2CC[C@@]2(C)[C@H]1CC[C@]2(O)C(=O)CO`, the call was inactive.
Consider `O=C(O)[C@@H](O)[C@H](O)[C@H](O)[C@@H](O)C(=O)O`, for which the call was inactive.
Take `C=CCc1cc(OC)c(O)c(C(=O)NCCO)c1`: the result was inactive.
The result for `COc1cc(Cl)ccc1Cl` reads “inactive”.
On to `CCCOc1ccc2c(c1)CC[C@@H]1[C@@H]2CC[C@]2(C)C(OC)CC[C@@H]12` (stereo not given in full), for which the outcome was inactive.
As for `CCc1cc2cc(OC)c(OC)cc2c(Cc2ccccc2)n1`, the entry is “inactive”.
Regarding `CCOC(=O)COc1ccc2c(c1)CC(NCC(O)c1cccc(Cl)c1)CC2` (stereo not given), the call was inactive.
The result for `CN1CCN(N)CC1` reads “inactive”.
For the molecule `ClC(Cl)Cl`, the molecule was called inactive.
Take `O=C(O[C@@H](C(=O)O)[C@@H](OC(=O)c1ccccc1)C(=O)O)c1ccccc1`: the molecule was called inactive.
`N#CSCC(=O)O`: the outcome was inactive.
Take `COc1ccccc1OCC(O)COC(N)=O` (stereo not given): the result was inactive.
As to `CC(=O)Oc1cc(C(C)C)c(OCCN(C)C)cc1C`, the molecule was classed as inactive.
As for `CCCOCCC`, the entry is “inactive”.
In the case of `O=C1Nc2ccc([N+](=O)[O-])cc2C1=O`, the outcome was inactive.
Take `CN1C(=O)CC(c2ccccc2)C1=O` (stereo not given): the molecule was called inactive.
Turning to `C=CC(C)(O)CC/C=C(\C)CCC=C(C)C` (stereo not given), the outcome was inactive.
With `Cc1ccc(C(C)C)cc1O`, the molecule was classed as inactive.
Consider `Nc1cccc(S(=O)(=O)O)c1`, for which the call was inactive.
On to `O=C(O)[C@@H]1CSCN1`, for which the molecule was classed as inactive.
As to `CCN1CC(CCN2CCOCC2)C(c2ccccc2)(c2ccccc2)C1=O` (stereo not given), the outcome was inactive.
For `Cc1onc(-c2ccccc2)c1C(=O)Cl`, the result was inactive.
For the molecule `O=Cc1ccc(F)c(Br)c1`, the call was inactive.
Turning to `CC(C)(C)c1ccc(OC(=O)c2ccccc2O)cc1`, the outcome was inactive.
As for `CCCCCOc1ccc(C2SC(=O)NC2=O)cc1OCC` (stereo not given), the entry is “inactive”; as for `CCCN(CCC)C(=O)C(CCC(=O)O)NC(=O)c1ccccc1` (stereo not given), “inactive”; as for `C=CC1CO1` (stereo not given), “inactive”.
As for `CCNCCO`, the entry is “inactive”.
For the molecule `CC(C)Nc1nc(N)nc(Cl)n1`, the molecule was classed as inactive.
